Data from PubChem BioAssay.
The source made the active and inactive calls.

Assay: CREB reporter modulators under forskolin, primary screen, cell-based, PC12, CRE-LacZ reporter, forskolin-stimulated (AID 1146);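 also: PC12 cells with 6xCRE LacZ reporter stimulated by forskolin 10 µM; beta-galactosidase reporter signal reflecting CREB driven transcription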
Conditions: luminescence, 4.5 h, higher = more signal, called active from +8 up or from −8 down

z-score, inactive:
C=CC[C@H](OC(=O)Nc1ccc(SC)cc1)c1ccc(O)c2ccccc12 3.2, O=C1O[C@@H](c2ccccc2)[C@@H](c2ccccc2)N2[C@@H](c3ccc(OCCO)cc3)[C@]3(C(=O)Nc4ccc(C#CC5=CCCCC5)cc43)[C@@H](C(=O)NC[C@H](O)c3ccccc3)[C@H]12 -0.239, O=C1O[C@H](c2ccccc2)[C@H](c2ccccc2)N2[C@H]1[C@@H](C(=O)O)[C@]1(C(=O)Nc3ccc(C#CCCO)cc31)[C@H]2c1ccccc1OCCO 1.04, CC(C)c1ccc(NN2C(C(O)c3ccc(C#N)cc3)C=CC3C(=O)N(c4ccccc4)C(=O)C32)cc1 (stereo not given) 0.802, C[N+](C)(C)CCCC[C@@H]1NC(=O)[C@@H]2C[C@H](C(=O)NCCCCCCN)[C@H](c3cccc(OCCO)c3)N2C1=O -0.618, CC(C)[Si]1(C(C)C)OCc2cc(C3CC3)nc(-c3ccc(Oc4ccccc4)cc3)c21 0.0211, COCCOC(=O)N1C(=O)[C@@]2(c3cc(C#CC4(O)CCCCCC4)ccc31)[C@H](c1ccc(O)cc1)N1[C@H](c3ccccc3)[C@H](c3ccccc3)OC(=O)[C@H]1[C@@H]2C(=O)N1CCN(c2ncccn2)CC1 0.0053, COC(=O)c1c(CC[C@@H](CO)NC(=O)N[C@@H](C)Cn2cc(-c3ccccn3)nn2)oc(C(C)=O)c1C(=O)OC 0.363, CCOC(=O)[C@@H]1CCCCN1C(=O)C(=O)OC 1.56, CN(C)c1ccc(C(O)C2C=CC3C(=O)NC(=O)C3N2Nc2ccccn2)cc1 (stereo not given) 0.337
